Autofluor counter: compound fluorescence in toxin protease inhibitor counterscreen. AID 624483. compound autofluorescence counterscreen, microsphere flow cytometry; stronger effect = higher value. fluorescence intensity (no concentration beside the values). 360,000 compounds, 3.1% hits; in the data active = fluorescence intensity above about 16000; inconclusive = no clear call, values can overlap the other calls
TcdB inh: TcdB glycohydrolase inhibition; 350,000 compounds, 0.24% hits; inhibition, % at 9.99 µM; TcdB glycohydrolase enzymatic assay, plate reader; P18177; AID 652162; in the data active = inhibition above about 10%
BoNT-F LC inh: blocks Botulinum neurotoxin F light chain protease. Multiplex microsphere protease cleavage assay, flow cytometry. inhibition, % at 10 µM. 360,000 compounds, 0.22% hits. AID 588497; in the data active = inhibition above about 35%, passing the limit was not always enough; inconclusive = no clear call, values can overlap the other calls; also: plate controls were buffer without enzyme for full effect and enzyme alone for no effect
Anthrax LF inh2: anthrax lethal factor protease inhibition. multiplex microsphere protease cleavage assay, LF. inhibition, % at 10 µM. 360,000 compounds, 0.12% hits. AID 588501; also: plate controls were buffer without enzyme for full effect and enzyme alone for no effect
Target sequence (P15917 whole entry, looked up): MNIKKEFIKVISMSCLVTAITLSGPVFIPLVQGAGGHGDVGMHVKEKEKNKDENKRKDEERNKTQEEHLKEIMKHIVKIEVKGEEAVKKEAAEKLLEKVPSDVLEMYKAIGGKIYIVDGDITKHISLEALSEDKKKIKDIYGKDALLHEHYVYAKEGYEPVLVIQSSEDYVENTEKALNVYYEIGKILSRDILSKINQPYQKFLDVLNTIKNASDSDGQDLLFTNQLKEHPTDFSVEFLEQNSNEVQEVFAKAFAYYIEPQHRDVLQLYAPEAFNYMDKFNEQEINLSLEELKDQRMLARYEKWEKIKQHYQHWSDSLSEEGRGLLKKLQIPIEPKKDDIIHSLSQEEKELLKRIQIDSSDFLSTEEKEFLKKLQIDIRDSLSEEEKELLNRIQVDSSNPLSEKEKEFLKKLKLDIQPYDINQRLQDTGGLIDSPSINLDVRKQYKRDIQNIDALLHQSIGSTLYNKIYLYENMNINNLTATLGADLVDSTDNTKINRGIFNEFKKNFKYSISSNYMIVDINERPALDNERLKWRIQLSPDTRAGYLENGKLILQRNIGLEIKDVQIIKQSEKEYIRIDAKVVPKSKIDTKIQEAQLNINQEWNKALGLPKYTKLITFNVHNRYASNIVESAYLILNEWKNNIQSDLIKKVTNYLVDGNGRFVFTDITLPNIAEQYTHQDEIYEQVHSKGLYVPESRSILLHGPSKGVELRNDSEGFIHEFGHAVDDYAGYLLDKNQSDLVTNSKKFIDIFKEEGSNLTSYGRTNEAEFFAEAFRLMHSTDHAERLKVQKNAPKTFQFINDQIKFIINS
BoNT-A LC inh2: BoNT A light chain protease inhibition | inhibition, % at 10 µM | AID 588499 | 360,000 compounds, 0.17% hits | multiplex microsphere protease substrate cleavage, flow cytometry; also: plate controls were buffer without enzyme for full effect and enzyme alone for no effect
* = called active by the depositor. This excerpt belongs to a sample that is enriched for hits. Rule as the data show it, unless noted: active = inhibition above about 30%; inconclusive = no clear call, values can overlap the other calls; inactive = below that.

CC(C)c1nc2sc3c(NCc4ccco4)ncnc3c2c2c1COC(C)(C)C2 was read as Autofluor counter 2940, BoNT-F LC inh 0, Anthrax LF inh2 -4 and BoNT-A LC inh2 0.
CCCCCOC(=O)c1ccccc1C(=O)O was read as Autofluor counter 4752, BoNT-F LC inh -6, Anthrax LF inh2 4 and BoNT-A LC inh2 -1.
Screening O=c1[nH]ncc(N/N=C/c2ccccc2)c1Cl returned Autofluor counter 15870, BoNT-F LC inh 1, Anthrax LF inh2 2 and BoNT-A LC inh2 1.
For O=C(CCCCCNS(=O)(=O)c1ccc(Br)cc1)NCCN1CCOCC1 the results were Autofluor counter 9752, TcdB inh -5, BoNT-F LC inh -3, Anthrax LF inh2 -1 and BoNT-A LC inh2 0.
`C[C@@H]1CN([C@H](C)CO)C(=O)Cc2cc(NC(=O)Nc3ccccc3)ccc2O[C@@H]1CN(C)C` gave TcdB inh 0.
C[C@@H]1CN([C@H](C)CO)C(=O)Cc2cc(NC(=O)Cc3cn(C)c4ccccc34)ccc2O[C@@H]1CN(C)S(C)(=O)=O was read as TcdB inh 0.
COc1cc(NC(=O)C2CCCO2)c(C(=O)O)cc1OC (stereo unspecified) was read as Autofluor counter 21130*, TcdB inh 6, BoNT-F LC inh -5, Anthrax LF inh2 2 and BoNT-A LC inh2 -1.
`O=C1c2ccccc2C(=Nc2ccccc2)C1c1cccc(Br)c1` (stereo unspecified) gave Autofluor counter 21729*, BoNT-F LC inh -2, Anthrax LF inh2 -10 and BoNT-A LC inh2 1.
For NS(=O)(=O)c1ccc(CCNc2nc(CN3CCCCC3)nc3sc4c(c23)CCC4)cc1 the results were Autofluor counter 21682*, TcdB inh 3, BoNT-F LC inh -4, Anthrax LF inh2 -2 and BoNT-A LC inh2 -3.
Screening O=C(Nc1ccn(Cc2c(F)c(F)c(F)c(F)c2F)n1)c1ccc(COc2ccccc2Cl)cc1 returned Autofluor counter 25404*, BoNT-F LC inh -8, Anthrax LF inh2 -3 and BoNT-A LC inh2 -4.
`CC(C)C#Cc1ccc2c(c1)O[C@H](CN(C)S(=O)(=O)c1cn(C)cn1)[C@H](C)CN([C@@H](C)CO)S2(=O)=O` gave TcdB inh 1.
For CN(C)CC(=O)N1CC2(C1)[C@H](c1ccccc1)[C@H](CO)N2C(=O)C1CCCC1 the results were TcdB inh 0.
`COC(=O)c1ccc(C(=O)OC)c(NC(=S)N2CCCC(CO)C2)c1` (stereo unspecified) gave Autofluor counter 4215, TcdB inh 0, BoNT-F LC inh -1, Anthrax LF inh2 -1 and BoNT-A LC inh2 0.
Screening O=C(Nc1cccc(O)c1)c1cnn2cccnc12 returned Autofluor counter 19751*, TcdB inh 1, BoNT-F LC inh 0, Anthrax LF inh2 -3 and BoNT-A LC inh2 2.
CC1CCN(C(=O)c2ccc(NS(C)(=O)=O)cc2)CC1 was read as Autofluor counter 19949*, BoNT-F LC inh 0, Anthrax LF inh2 1 and BoNT-A LC inh2 inconclusive.
Screening CC1=C(C(=O)Nc2cccnc2)C(c2ccncc2)n2nnnc2N1 (stereo unspecified) returned Autofluor counter 19936*, BoNT-F LC inh -2, Anthrax LF inh2 2 and BoNT-A LC inh2 inconclusive.
Screening C[C@H](CO)N1C[C@H](C)[C@@H](CN(C)S(C)(=O)=O)OCCCC[C@H](C)Oc2ccc(NC(=O)Nc3ccccc3)cc2C1=O returned TcdB inh -1.
For C=CC[C@@]1(C(=O)NCC(O)CO)N=C(c2ccc(OCCCO)cc2)O[C@@H]1c1ccccc1 (stereo partly specified) the results were TcdB inh 0.
For C[C@H]1CN([C@@H](C)CO)C(=O)Cc2cc(NC(=O)Nc3ccc(F)cc3)ccc2O[C@H]1CN(C)Cc1ccc(Oc2ccccc2)cc1 the results were TcdB inh 0.
Screening COc1cc(CNc2ncn[nH]2)cc(Br)c1OC returned Autofluor counter 23846*, BoNT-F LC inh 0, Anthrax LF inh2 -2 and BoNT-A LC inh2 inconclusive.
For C[C@@H]1CN([C@@H](C)CO)S(=O)(=O)c2ccc(-c3ccncc3)cc2O[C@@H]1CN(C)Cc1ccccc1 the results were TcdB inh 0.
For COc1cc2c(cc1NC(=O)CCCN1C(=O)CCC1=O)oc1ccccc12 the results were Autofluor counter 2678, BoNT-F LC inh -8, Anthrax LF inh2 -2 and BoNT-A LC inh2 0.
Screening CN(C)c1cccc(NC(=O)CCc2ccccc2)c1 returned Autofluor counter 7865, BoNT-F LC inh 75*, Anthrax LF inh2 25 and BoNT-A LC inh2 12.
Cc1cc(C)n(C/C=C/Cn2nc(C)cc2C)n1 was read as Autofluor counter 20615*, TcdB inh 1, BoNT-F LC inh -2, Anthrax LF inh2 0 and BoNT-A LC inh2 inconclusive.

Screens as filed in PubChem BioAssay.
